# Experimental data as given in PubChem BioAssay (NCATS).
# Inconclusive results are not listed. A call without a number means that no potency is given here. A number with no mark means an inactive call. Activity calls are given as the source filed them. The call rests on the fitted dose curve; in most records, active means well fitted cell-killing curve with a large enough effect; inconclusive means small, poorly fitted or top-dose-only effect, or effect the other way; inactive means flat fitted curve, though single readings scatter.
# Test system: CAOV3
# Assay: Primary qHTS to identify gynecologic anti-cancer compounds using libraries of approved drugs and bioactive compounds (AID 1345084); further: nearly all actives have a fitted effect of over 55% in size
# Details: Gynecologic cancer cell panel viability, ATPlite luminescence, 48 h; series mostly up to 57.5 µM
# Source text: National Center for Advancing Translational Sciences [NCATS] Assay Overview: Chemotherapeutic drug responses vary from cancer to cancer and from patient to patient. These variations could be caused by a number of factors including patient genomic background, tumor mutations, tumor heterogeneity, and aspects of drug treatment. Chemotherapeutic drug resistance is also a common issue and can lead to ineffective treatment and patient death. Here we have profiled the cell killing effects of thousands of compounds to characterize the responses in three gynecological cancers, identify cancer-selective compounds, and understand the diversity of responses to these compounds from pan-cancer suppressors to single cell line selective compounds. In this assay, we screened a 7,914 compound drug library that included approved drug and bioactive compounds in six ovarian, three cervical, and […] placental cancer cell lines using the ATPlite assay for cell viability. […] The cervical cancer cell lines included HeLa, Ca Ski, and C-33 A. The placental cancer cell lines included JEG-3. HEK 293T cells were used as the control cell line to determine the selectivity index. ATPlite is a luminescence based assay reliant on the conversion of a luciferase substrate to light in the presence of ATP. As a cytotoxic compound will suppress growth and decrease the number of cells, the concentration of ATP will decrease, and less light signal will be detected in the well.
# Assay Protocol Summary: 1,000 cells in 4 uL of media were dispensed into white, solid bottom 1536-well plates using a Multidrop Combi (Thermo Scientific). The Assay plates were incubated for 16 hours at 37 C with 5% CO2 in assay plates, followed by the addition of 23 nL of DMSO or drug dissolved in DMSO. Each compound was assayed in five concentrations (0.092, 0.46, 2.3, 11.5, and 57.5 uM), using the automated Wako 1536 Pin Tool workstation and incubated at 37 C with 5% CO2 48 hours. 4 uL of ATPlite, the ATP monitoring reagent, was then added to the each well of the assay plates using the Multidrop Combi reagent dispenser followed by incubation for 15 minutes at room temperature. The resulting luminescence was measured using the ViewLux plate reader.
# Potency means the concentration at half of the fitted maximal effect.
Compound,Potency,"activity change, negative = cytotoxicity"
C=C1CC[C@@H]2[C@](C)(CO)[C@H](O)CC[C@@]2(C)[C@@H]1/C=C/C1=CCOC1=O,inactive,–
O=C(NCCN1CCC(n2c(=O)[nH]c3ccccc32)CC1)c1cc2cc(F)ccc2[nH]1,inactive,–
CC(=O)OC1C(OC(=O)c2ccccc2)C2C(C)(C)CCC(OC(C)=O)C2(C)C23CCC(C)(C2)C(=O)CC13 (stereo not given),inactive,–
CC(=O)Nc1cccc(-c2csc(Nc3cc(C)ccn3)n2)c1,inactive,–
C#CCCCn1cc(-c2cccc3c2N[C@H](C)CC(=O)N3)cn1,inactive,–
Cc1nc2c(C(F)(F)F)cccc2nc1-c1ccc(-c2cccc(S(C)(=O)=O)c2)cc1,inactive,–
CCc1cnc(N2CCC(c3nc(COc4ccc(-n5cnnn5)cc4)cs3)CC2)nc1,inactive,–
C[C@@H]1O[C@@H](O[C@H]2[C@H](OC(=O)[C@]34CCC(C)(C)C[C@H]3C3=CCC5[C@@]6(C)C[C@H](O)[C@H](O[C@@H]7O[C@H](CO)[C@@H](O)[C@H](O)[C@H]7O)[C@](CO)(C(=O)O)C6CC[C@@]5(C)[C@]3(C)C[C@H]4O)OC[C@H](O)[C@@H]2O)[C@H](O)[C@H](O)[C@H]1O[C@@H]1OC[C@@H](O)[C@H](O[C@@H]2OC[C@](O)(CO)[C@H]2O)[C@H]1O (stereo not given in full),–,-2.46% [at 6.55 µM]
COc1ccc(NC(=O)c2ccc(C(=N)N(C)C)cc2)c(C(=O)Nc2ccc(Cl)cn2)c1,inactive,–
COc1ccccc1-c1ccc(-c2cn(C(=O)N3CCCCC3Cc3ccccc3)nn2)cc1 (stereo not given),inactive,–
C[C@@H]1CC[C@@]23CC[C@]4(C)[C@@](C=CC5[C@@]6(C)CC[C@H](O)C(C)(C)C6CC[C@]54C)(OC2=O)C3[C@H]1C (stereo not given in full),inactive,–
C/C=C(\C)C(=O)OC1C[C@@]2(COC(C)=O)O[C@H]2/C=C\[C@@]2(C)O[C@@H]2[C@H]2OC(=O)C(COC(C)=O)=C12 (stereo not given in full),inactive,–
C=C1/C(=C/C=C2\CCC[C@]3(C)[C@@H]([C@H](C)/C=C/[C@H](O)C4CC4)CC[C@@H]23)C[C@@H](O)C[C@@H]1O,inactive,–
O=C(NCCN1CCN(c2cccc3ccc(O)cc23)CC1)c1ccc(F)cc1,inactive,–
C=CCCN1CCC2(CC1)CN(C(=O)c1c(F)cccc1F)c1ccc(Cl)cc12,inactive,–
COc1ccc2nc3n[nH]c(C)c3c(NCCOCCO)c2c1,inactive,–
COCCCNC(=O)c1ccc(Cn2c(=O)c3ccccc3n(Cc3ccc(C(C)C)cc3)c2=O)cc1,inactive,–
COc1cc(C#N)ccc1S(=O)(=O)Nc1ccc2c(c1)cc(C)c(=O)n2C,inactive,–
Cc1cccc(-c2[nH]ncc2-c2ccnc3ccccc23)n1,inactive,–
CC1(C)Oc2ncnc(N)c2N=C1c1ccc(C23CCC(CC(=O)O)(CC2)CC3)cc1,inactive,–

Compound,Potency,"activity change, negative = cytotoxicity"
O=C(Nc1ccn(Cc2ccc(O)cc2C(F)(F)F)n1)c1c(F)cccc1F,inactive,–
O=C(Nc1cnc(Cl)nc1)c1ccc(F)c(F)c1,inactive,–
CCNC1(C(N)=O)CCN(c2ncnc3c2nc(-c2ccccc2Cl)n3-c2ccc(Cl)cc2)CC1,inactive,–
CC(=O)OC1CC(C)C2(CCC3(CC(=O)OC3O)O2)C2(C)CCCC(C)(C)C12 (stereo not given),inactive,–
COC(=O)CC1OC(C)C2=C(O)c3c(O)cccc3C(=O)C23OC13 (stereo not given),3.55 µM (active),–
CCC(C)C1NC(=O)C(Cc2ccccc2)NC(=O)C(CCCCCC(=O)C(O)CO)NC(=O)C2CCCCN2C1=O (stereo not given),inactive,–
CCc1cccc(CC)c1-n1c(C=C(C)C)c(C(=O)N2CCNCC2)cc(-c2nc(-c3ccc(C(F)(F)F)cc3)cs2)c1=O,inactive,–
CC(C)(O)C1Cc2c(ccc(C(=O)CCc3ccccc3)c2O)O1 (stereo not given),10 µM (active),–
O=C(NCc1nc2ccccc2c(=O)n1-c1ccc(F)cc1)Nc1ccc(Cl)c(C(F)(F)F)c1,inactive,–
c1cc(NCCc2c[nH]c3ccccc23)cc(Nc2ccncc2)c1,inactive,–
O=C(NCCCN1CCC2(CC1)OCc1ccccc12)[C@H]1CCCN1Cc1ccccc1,inactive,–
O=S(=O)(Cc1ccccc1)Nc1ccc(-c2ccc3c(cnn3-c3ccc(F)cc3)c2)c(C(F)(F)F)c1,inactive,–
Cc1ccc(O)cc1Nc1ccnc(Nc2cccc(C(N)=O)c2)n1,inactive,–
Cc1cc(N2CCOCC2)ccc1Nc1nc(NC2CCCCC2)c2[nH]cnc2n1,inactive,–
O=C(Nc1cc(C(F)(F)F)cc(C(F)(F)F)c1)c1cnc(Cl)nc1C(F)(F)F,inactive,–
C=C1C(=O)OC2C(OC(=O)C=C(C)C)C(C)=C3C(=O)C=C(C)C3C(O)C12 (stereo not given),11.2 µM (active),–
CC1(C)C2CCC(CO[C@@H]3O[C@H](CO[C@@H]4OC[C@](O)(CO)[C@H]4O)[C@@H](O)[C@H](O)[C@H]3O)C1C2 (stereo not given in full),inactive,–
COc1cc(N2CCC(N3CCN(C)CC3)CC2)ccc1Nc1ncc(Cl)c(Nc2ccccc2P(C)(C)=O)n1,2.24 µM (active),–
C=C1CCCC2(C)CCC(C(C)(C)OC3OC(C)C(O)C(O)C3OC(=O)/C(C)=C\C)CC12 (stereo not given),inactive,–
C=C(COC(=O)C(O)C(O)CN)C12OC1C1(C)C(=CC2=O)C(O)C(O)CC1C (stereo not given),inactive,–
